Measured values published in PubChem BioAssay (NCATS).
“And” between values parts separate entries of the source, which are not always exact repeats. Equal values may be shown once. Results filed as inconclusive are left out. A structure can be active in one record and inactive in another. The source made the active and inactive calls. Unless noted, calls follow the shape of the dose curve; as a rule, active = well fitted inhibition curve with a large enough effect; inconclusive = small, poorly fitted or top-dose-only effect; inactive = flat fitted curve, though single readings scatter.

Tests used:
[1] = Drug repurposing screens with cells derived from glioblastoma tumor samples (AID 1345199); conditions: GBM patient neurospheres viability, ATP luminescence, 48 h; also: nearly all actives have a fitted effect of over 40% in size; also: potency is read from the fitted curve at half-maximal effect; as to activity, negative = cell killing: % is scaled to controls: 0 for no effect and ±100 for the full control effect
In short: (§1)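 Four patient lines of CD133+ GBM neurospheres were screened at several concentrations; hits were retested in those lines plus three slower-growing GBM lines, using 48-hour treatment and ATP-based viability.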

astro = control astrocytes; assay: as above; conditions: viability, ATP luminescence, 48 h; series mostly up to 45.9 µM
In short: as §1

[2] = target: Nuclear receptor subfamily 1 group I member 2 (Rattus norvegicus) (UniProt Q9R1A7); assay: qHTS assay for small molecule activators of the rat pregnane X receptor (rPXR) signaling pathway (AID 651751; call rule not given here; also: 0% is about no effect); conditions: rPXR reporter cells, luciferase (One-Glo), 24 h
Sequence of Nuclear receptor subfamily 1 group I member 2 (Rattus norvegicus) (Q9R1A7 whole entry, looked up): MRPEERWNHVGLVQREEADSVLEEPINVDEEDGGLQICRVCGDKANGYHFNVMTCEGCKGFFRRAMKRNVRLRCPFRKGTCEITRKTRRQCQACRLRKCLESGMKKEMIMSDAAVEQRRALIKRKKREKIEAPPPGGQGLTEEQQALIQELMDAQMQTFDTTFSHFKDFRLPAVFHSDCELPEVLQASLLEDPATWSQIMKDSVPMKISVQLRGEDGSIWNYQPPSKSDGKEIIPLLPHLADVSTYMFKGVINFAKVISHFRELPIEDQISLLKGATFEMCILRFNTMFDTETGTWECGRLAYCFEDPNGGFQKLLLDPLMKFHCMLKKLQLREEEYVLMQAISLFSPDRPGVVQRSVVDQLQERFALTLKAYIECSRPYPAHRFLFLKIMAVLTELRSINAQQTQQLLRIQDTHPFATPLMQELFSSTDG

[3] = qHTS assay for small molecule activators of the human pregnane X receptor (PXR) signaling pathway (AID 720659; call rule not given here; also: 0% is about no effect); conditions: DPX-2 HepG2 CYP3A4-luciferase, 24 h; series mostly up to 92.3 µM
[4] = at 45.9 µM (top of the series), tumour line B
[5] = at 45.9 µM (top of the series), tumour line D
[6] = at 46.1 µM (top of the series), tumour line C
[7] = at 20 µM (top of the series), tumour line C
[8] = at 21.2 µM (top of the series), tumour line B
[9] = at 21.2 µM (top of the series), tumour line D
[10] = at 21.3 µM (top of the series), tumour line A
[11] = at 46 µM (top of the series), tumour line A

c1cc2c(c(NC3=NCCN3)c1)CCCC2
active: Potency ([1]; tumour line A) 14.1 µM
inactive: activity, negative = cell killing [1, 4] -18.6% | activity, negative = cell killing [1, 5] -28.2% | activity, negative = cell killing [1, 6] 1.62% | Potency (astro)

O=S(=O)(O)c1cc(O)ccc1O
inactive: activity, negative = cell killing [1, 7] 0.614% | activity, negative = cell killing [1, 8] -13.4% | activity, negative = cell killing [1, 9] -2.62% | activity, negative = cell killing [1, 10] -30% | Potency (astro)

CC1(C)[C@H](C=C(Cl)Cl)[C@H]1C(=O)OCc1c(F)c(F)cc(F)c1F
inactive: activity, negative = cell killing [1, 4] -3.56% | activity, negative = cell killing [1, 5] -11.5% | activity, negative = cell killing [1, 11] -26.8% | activity, negative = cell killing [1, 6] -13.8% | Potency (astro)

O=C1C[C@@H]2OCC=C3CN4CC[C@]56c7ccccc7N1[C@H]5[C@H]2[C@H]3C[C@H]46 (tested in a mixture with another compound)
active: Potency ([1]; tumour line A) 20 µM
inactive: activity, negative = cell killing [1, 4] -8.18% and -6.54% | activity, negative = cell killing [1, 5] -14.5% and -6.5% | activity, negative = cell killing [1, 6] 1.96% and -18.9% | Potency (astro)

O=Cc1ccco1
inactive: activity, negative = cell killing [1, 4] -3.46% | activity, negative = cell killing [1, 5] 2.23% | activity, negative = cell killing [1, 11] -6.89% | activity, negative = cell killing [1, 6] -7% | Potency (astro) | max response [2] 4.33% | outcome [3]

C=C[C@H]1CN2CC[C@H]1C[C@H]2[C@H](OC(=O)OCC)c1ccnc2ccc(OC)cc12
inactive: activity, negative = cell killing [1, 4] -6.26% | activity, negative = cell killing [1, 5] -11.2% | activity, negative = cell killing [1, 6] 18.3% | Potency (astro)
active: Potency ([1]; tumour line A) 10 µM

O=c1ccc2cc(O[C@@H]3O[C@H](CO)[C@@H](O)[C@H](O)[C@H]3O)c(O)cc2o1
inactive: activity, negative = cell killing [1, 7] -2.02% | activity, negative = cell killing [1, 8] -12.8% | activity, negative = cell killing [1, 9] -17.9% | activity, negative = cell killing [1, 10] -15.8% | Potency (astro)

O=C/C=C/c1ccccc1
inactive: activity, negative = cell killing [1, 4] 0.0687% | activity, negative = cell killing [1, 5] -9.63% | activity, negative = cell killing [1, 11] -23.4% | activity, negative = cell killing [1, 6] 1.48% | Potency (astro) | max response [2] -2.3% and 9.18% | outcome [3]

Oc1cc(Cl)c(Cl)cc1Cl
inactive: activity, negative = cell killing [1, 4] -12.6% | activity, negative = cell killing [1, 5] -21.4% | activity, negative = cell killing [1, 11] -39.7% | activity, negative = cell killing [1, 6] -1.02% | Potency (astro) | max response [2] 6.93% and 2.63% | outcome [3]

CCN(CC)C(=O)/C(Cl)=C(\C)OP(=O)(OC)OC
inactive: activity, negative = cell killing [1, 4] 1.79% | activity, negative = cell killing [1, 5] -19.8% | activity, negative = cell killing [1, 11] -32% | activity, negative = cell killing [1, 6] 1.99% | Potency (astro)

ClC=C(Cl)Cl
inactive: activity, negative = cell killing [1, 4] -0.797% | activity, negative = cell killing [1, 5] -16.6% | activity, negative = cell killing [1, 11] -33.6% | activity, negative = cell killing [1, 6] -1.4% | Potency (astro) | max response [2] 1.22% and -1.96% | outcome [3]

CCN(CC)C(=O)N[C@H]1C[C@@H]2c3cccc4[nH]cc(c34)C[C@H]2N(C)C1
inactive: activity, negative = cell killing [1, 4] -22.5% | activity, negative = cell killing [1, 5] -14.1% | activity, negative = cell killing [1, 6] -20.3% | Potency (astro)
active: Potency ([1]; tumour line A) 22.4 µM

CC(=O)O[C@H]1CC[C@@]2(C)C(=CC[C@@H]3[C@@H]2CC[C@]2(C)C(=O)CC[C@@H]32)C1
inactive: activity, negative = cell killing [1, 7] -28.7% | activity, negative = cell killing [1, 8] -3.53% | activity, negative = cell killing [1, 9] -21.5% | Potency (astro)
active: Potency ([1]; tumour line A) 7.94 µM

CNC(C)C(O)c1ccc(O)cc1 (centres undefined)
inactive: activity, negative = cell killing [1, 4] -14.1% and -15.9% | activity, negative = cell killing [1, 5] 3.04% and 6.23% | activity, negative = cell killing [1, 11] -17.8% and -27.7% | activity, negative = cell killing [1, 6] -5.67% and -20.1% | Potency (astro)

O=CC=O
inactive: activity, negative = cell killing [1, 4] 0.224% | activity, negative = cell killing [1, 5] -5.05% | activity, negative = cell killing [1, 11] -22.3% | activity, negative = cell killing [1, 6] 29.7% | Potency (astro) | max response [2] -6.34% | outcome [3]

CCOC(=O)/C=C(C)/C=C/C[C@@H](C)CCCC(C)C
inactive: activity, negative = cell killing [1, 4] -7.77% | activity, negative = cell killing [1, 5] 3.89% | activity, negative = cell killing [1, 11] -29.3% | activity, negative = cell killing [1, 6] -6.42% | Potency (astro)

CNc1ccc(C(=O)CC(O)CCC(C)C2OC(=O)CC(O)CC(=O)CC(O)CC(O)CC(O)CC(O)CC3(O)CC(O)C(C(=O)OC)C(CC(O[C@@H]4O[C@H](C)[C@@H](O)[C@H](N)[C@@H]4O)/C=C/C=C/C=C/C=C/C=C/C=C/C=C/C2C)O3)cc1 (some centres undefined)
inactive: activity, negative = cell killing [1, 4] -16.2% | activity, negative = cell killing [1, 5] 9.06% | activity, negative = cell killing [1, 11] -20.9% | activity, negative = cell killing [1, 6] -13.4% | Potency (astro)

ClCC1CO1 (centres undefined)
inactive: activity, negative = cell killing [1, 4] -15% | activity, negative = cell killing [1, 5] -9.19% | activity, negative = cell killing [1, 11] -27.8% | activity, negative = cell killing [1, 6] -16.2% | Potency (astro) | max response [2] 1.11% | outcome [3]

Clc1ccccc1Cl
inactive: activity, negative = cell killing [1, 4] -2.22% | activity, negative = cell killing [1, 5] -8.63% | activity, negative = cell killing [1, 11] -3.16% | activity, negative = cell killing [1, 6] -0.0025% | Potency (astro) | max response [2] 6.34% | outcome [3]

CCCCC[C@@H](O)C1C(=O)OC(C)[C@H](O)/C=C/C=C/C=C/C=C/C=C(\C)C(O)C(O)C(O)C[C@H](O)C[C@H](O)C[C@H](O)C[C@H](O)C[C@@H]1O (some centres undefined)
inactive: activity, negative = cell killing [1, 4] -7.45% and 7.1% | activity, negative = cell killing [1, 5] 14.9% and -7.76% | activity, negative = cell killing [1, 11] -18.3% and -29% | activity, negative = cell killing [1, 6] -15.7% and -7.35% | Potency (astro)
